# Test results from PubChem BioAssay.
# The source made the active and inactive calls.
# What was measured:
# Albumin (Bos taurus) = Albumin (Bos taurus) (UniProt P02769); experiment: compounds binding labelled BSA control protein – biochemical, small-molecule microarray, Alexa647 label, 635/667 nm fluorescence, artefact control for SMM control protein annotation, profiling panel (AID 1118); details: BSA-A647 binding, fluorescence 635 nm, higher = more signal;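 note: score merges 667 nm emission intensity and signal-to-noise per printed compound spot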
# [1] = probe aXIP binding to arrayed compounds – biochemical, NeuroSMM set, 635/667 nm fluorescence, primary screen (AID 1119); details: small-molecule microarray, higher = more signal, called active from +8 up or from −8 down;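 note: probe is the protein aXip251-270 applied at 1 µg/mL to compound-printed slides; binding of probe to printed compounds measured as 667 nm fluorescence plus signal to noise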
# [2] = probe aNOTCH3 binding on compound microarray – biochemical, small-molecule microarray, 635/667 nm fluorescence, primary screen (AID 1120); details: higher = more signal;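 note: probe is a biotin-tagged antibody raised against NOTCH3 rather than NOTCH3 protein; score merges spot fluorescence near 667 nm with spot signal to noise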
# [3] = probe aNOTCH2 binding on compound microarray – biochemical, small-molecule microarray, 635/667 nm fluorescence, primary screen (AID 1121); details: higher = more signal;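 note: score merges feature fluorescence read at 667 nm with its signal to noise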
# [4] = target: Carbonic anhydrase 2 (Homo sapiens) (UniProt P00918); experiment: compounds binding carbonic anhydrase 2 – biochemical, small-molecule microarray, Alexa647-labelled CAII, profiling panel (AID 1122); details: CAII-A647 binding fluorescence, higher = more signal
# [5] = COS7 lysate on small-molecule microarray, probe aHis, 635 nm (AID 1123); details: COS7 cell lysate, fluorescence, higher = more signal;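 note: z-score combines 667nm fluorescence intensity with signal-to-noise per printed compound spot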
# [6] = probe aLAP1 signal on lysate-treated microarray – cell lysate, small-molecule microarray, COS7 lysate, primary screen (AID 1124); details: probe aLAP1, fluorescence, higher = more signal;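 note: lysate comes from COS7 cells expressing LAP1 and is applied at 0.3 µg/mL; score merges spot fluorescence near 667 nm with signal-to-noise over triplicate slides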
# Sam68 (KHDRBS1) = experiment: compounds binding KHDRBS1 protein – biochemical, small-molecule microarray, 635 nm fluorescence, primary screen (AID 1125); details: higher = more signal;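 note: score merges 667 nm channel intensity with signal to noise over triplicate slides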
# [7] = system: Chordin-like protein 2 (CHRDL2); experiment: compounds binding chordin-like 2 – biochemical, small-molecule microarray, 635 nm fluorescence, primary screen (AID 1126); details: fluorescence 635 nm, higher = more signal;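 note: printed compound slides probed with Chrdl2 protein at 4 µg/mL for 1 h at 4 C; score merges 667 nm emission intensity with signal to noise over three replicate slides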
# [8] = target: Concanavalin-A (Canavalia ensiformis) (UniProt P02866); experiment: compounds binding concanavalin A lectin – biochemical, small-molecule microarray, Alexa647 label, 635 nm, artefact control for SMM control protein annotation, primary screen (AID 1127); details: ConA-A647 binding fluorescence, higher = more signal;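 note: z combines 667 nm emission intensity with signal-to-noise across three replicate slides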
# [9] = compounds binding Alexa647 anti-His antibody – biochemical, small-molecule microarray, 635 nm fluorescence, artefact control for SMM control protein annotation, primary screen (AID 1128); details: higher = more signal;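 note: score merges feature fluorescence with signal-to-noise for each printed compound spot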
# [10] = system: Human papillomavirus type 1a E7 protein (residues 1-88); experiment: HPV1a E7 small-molecule binders, primary screen, biochemical, small-molecule microarray, residues 1-88, 635 nm (AID 1129); details: small-molecule microarray binding, fluorescence 635 nm; higher = more signal
# [11] = target: Focal adhesion kinase 1 (Homo sapiens) (UniProt Q05397); experiment: PTK2 protein binding on printed compound slides – biochemical, small-molecule microarray, 635/667 nm fluorescence, BSA, DTT, primary screen (AID 1130); details: 635 nm fluorescence, higher = more signal;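 note: composite of spot emission at 667 nm and signal to noise over triplicate slides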
# [12] = system: Fibrinogen (Alexa647-labelled); experiment: Alexa647-fibrinogen binding to printed small molecules – biochemical, small-molecule microarray, 635/667 nm fluorescence, artefact control for SMM control-protein annotation, profiling panel (AID 1131); details: fibrinogen-A647 binding fluorescence, higher = more signal;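 note: z-score merges 667 nm fluorescence with per-spot signal-to-noise over triplicate slides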
# [13] = target: Follistatin (Homo sapiens) (UniProt P19883); experiment: FST protein binding to printed compounds – biochemical, small-molecule microarray, 635/667 nm fluorescence, primary screen (AID 1132); details: 635 nm fluorescence, higher = more signal
# [14] = target: Fibroblast growth factor 2 (Homo sapiens) (UniProt P09038); experiment: basic fibroblast growth factor binding to printed compounds – biochemical, small-molecule microarray, 635/667 nm fluorescence, primary screen (AID 1133); details: FGF2, fluorescence 635/667, higher = more signal
# [15] = JC-1 mitochondrial potential readout, lung cancer cells – cell-based, A549, JC-1 fluorescence, basal, 24 h, 100 nL, profiling panel (AID 1138); details: higher = more signal;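 note: A549 lung adenocarcinoma cells under basal conditions with no added stimulus; test concentration not given here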
# Lefty1 = Lefty1 protein binding to printed compounds – biochemical, small-molecule microarray, 635/667 nm fluorescence, primary screen (AID 1139); details: fluorescence 635/667, higher = more signal
# [16] = system: wheat germ agglutinin (Triticum aestivum), Alexa647-labelled; experiment: Alexa647-WGA lectin binding to printed small molecules – biochemical, small-molecule microarray, 635/667 nm fluorescence, artefact control for SMM control-protein annotation, profiling panel (AID 1140); details: WGA-A647 binding, 635 nm fluorescence, higher = more signal;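 note: score merges 667 nm feature emission with signal to noise over triplicate slides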
# [17] = target: Luciferin 4-monooxygenase (Photinus pyralis) (UniProt P08659); experiment: inhibition of purified Photinus pyralis luciferase – biochemical, luminescence, purified enzyme, 2006 set, primary screen (AID 1141); details: purified firefly luciferase, SteadyGlo luminescence, 30 min; higher = more signal, called active from +8 up or from −8 down;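 note: cell-free assay with purified firefly luciferase at 100 ng per well in PBS; test concentration not given here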
# Sequence of Luciferin 4-monooxygenase (Photinus pyralis) (P08659 whole entry, looked up): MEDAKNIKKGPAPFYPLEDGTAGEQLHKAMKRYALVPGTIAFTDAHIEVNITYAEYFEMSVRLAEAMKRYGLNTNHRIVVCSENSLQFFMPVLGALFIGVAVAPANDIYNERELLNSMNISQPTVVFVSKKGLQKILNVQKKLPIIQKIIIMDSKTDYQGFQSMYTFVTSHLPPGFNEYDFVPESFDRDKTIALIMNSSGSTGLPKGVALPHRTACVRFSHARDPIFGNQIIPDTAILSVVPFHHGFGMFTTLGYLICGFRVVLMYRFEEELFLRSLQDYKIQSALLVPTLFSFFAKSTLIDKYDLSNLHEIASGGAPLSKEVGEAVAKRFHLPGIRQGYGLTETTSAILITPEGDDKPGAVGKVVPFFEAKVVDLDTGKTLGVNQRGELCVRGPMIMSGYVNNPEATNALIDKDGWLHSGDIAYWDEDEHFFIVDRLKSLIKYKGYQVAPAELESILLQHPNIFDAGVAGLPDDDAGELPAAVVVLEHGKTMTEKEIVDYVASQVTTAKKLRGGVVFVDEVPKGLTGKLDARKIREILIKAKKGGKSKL
# Sequence of Concanavalin-A (Canavalia ensiformis) (P02866 whole entry, looked up): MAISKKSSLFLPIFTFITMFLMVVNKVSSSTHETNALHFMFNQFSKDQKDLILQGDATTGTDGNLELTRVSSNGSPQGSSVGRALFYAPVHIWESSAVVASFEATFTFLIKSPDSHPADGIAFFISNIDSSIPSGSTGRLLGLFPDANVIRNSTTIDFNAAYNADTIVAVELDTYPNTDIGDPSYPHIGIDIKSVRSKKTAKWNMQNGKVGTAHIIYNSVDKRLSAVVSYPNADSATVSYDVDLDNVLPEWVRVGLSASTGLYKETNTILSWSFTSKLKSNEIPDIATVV
# Sequence of Albumin (Bos taurus) (P02769 whole entry, looked up): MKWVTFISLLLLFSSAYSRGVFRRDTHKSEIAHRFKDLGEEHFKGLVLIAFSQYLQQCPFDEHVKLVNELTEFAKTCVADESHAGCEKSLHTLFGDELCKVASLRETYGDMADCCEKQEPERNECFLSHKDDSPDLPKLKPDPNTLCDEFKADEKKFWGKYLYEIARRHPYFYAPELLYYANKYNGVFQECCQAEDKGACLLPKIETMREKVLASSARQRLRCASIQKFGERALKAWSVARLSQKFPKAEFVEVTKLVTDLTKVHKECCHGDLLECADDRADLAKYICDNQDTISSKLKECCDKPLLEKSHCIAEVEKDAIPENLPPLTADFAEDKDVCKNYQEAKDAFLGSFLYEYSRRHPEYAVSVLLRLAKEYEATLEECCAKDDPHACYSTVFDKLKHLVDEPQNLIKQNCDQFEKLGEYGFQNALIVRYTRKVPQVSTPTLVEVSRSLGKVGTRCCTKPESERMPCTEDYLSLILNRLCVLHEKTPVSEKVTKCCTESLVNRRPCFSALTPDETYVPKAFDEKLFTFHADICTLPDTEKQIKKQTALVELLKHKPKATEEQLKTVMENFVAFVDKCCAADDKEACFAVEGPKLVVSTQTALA
# Sequence of Follistatin (Homo sapiens) (P19883 whole entry, looked up): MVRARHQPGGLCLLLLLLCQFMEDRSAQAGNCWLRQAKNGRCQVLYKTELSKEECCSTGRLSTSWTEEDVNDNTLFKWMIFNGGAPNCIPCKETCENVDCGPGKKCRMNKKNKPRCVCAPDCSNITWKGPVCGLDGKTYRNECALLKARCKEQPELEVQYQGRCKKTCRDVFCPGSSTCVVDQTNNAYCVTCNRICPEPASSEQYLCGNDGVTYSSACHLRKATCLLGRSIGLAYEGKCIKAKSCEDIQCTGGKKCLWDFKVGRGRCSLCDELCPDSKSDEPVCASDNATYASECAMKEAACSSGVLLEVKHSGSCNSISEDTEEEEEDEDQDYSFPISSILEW
# Sequence of Fibroblast growth factor 2 (Homo sapiens) (P09038 whole entry, looked up): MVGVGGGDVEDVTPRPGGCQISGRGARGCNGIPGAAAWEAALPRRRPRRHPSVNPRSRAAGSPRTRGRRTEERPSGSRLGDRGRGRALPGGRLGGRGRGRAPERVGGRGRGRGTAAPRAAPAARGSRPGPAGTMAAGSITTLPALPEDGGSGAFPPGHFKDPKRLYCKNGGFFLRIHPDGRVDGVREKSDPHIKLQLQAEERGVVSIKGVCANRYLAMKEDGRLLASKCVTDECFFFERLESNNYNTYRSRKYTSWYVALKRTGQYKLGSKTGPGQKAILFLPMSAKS
# Sequence of Focal adhesion kinase 1 (Homo sapiens) (Q05397 whole entry, looked up): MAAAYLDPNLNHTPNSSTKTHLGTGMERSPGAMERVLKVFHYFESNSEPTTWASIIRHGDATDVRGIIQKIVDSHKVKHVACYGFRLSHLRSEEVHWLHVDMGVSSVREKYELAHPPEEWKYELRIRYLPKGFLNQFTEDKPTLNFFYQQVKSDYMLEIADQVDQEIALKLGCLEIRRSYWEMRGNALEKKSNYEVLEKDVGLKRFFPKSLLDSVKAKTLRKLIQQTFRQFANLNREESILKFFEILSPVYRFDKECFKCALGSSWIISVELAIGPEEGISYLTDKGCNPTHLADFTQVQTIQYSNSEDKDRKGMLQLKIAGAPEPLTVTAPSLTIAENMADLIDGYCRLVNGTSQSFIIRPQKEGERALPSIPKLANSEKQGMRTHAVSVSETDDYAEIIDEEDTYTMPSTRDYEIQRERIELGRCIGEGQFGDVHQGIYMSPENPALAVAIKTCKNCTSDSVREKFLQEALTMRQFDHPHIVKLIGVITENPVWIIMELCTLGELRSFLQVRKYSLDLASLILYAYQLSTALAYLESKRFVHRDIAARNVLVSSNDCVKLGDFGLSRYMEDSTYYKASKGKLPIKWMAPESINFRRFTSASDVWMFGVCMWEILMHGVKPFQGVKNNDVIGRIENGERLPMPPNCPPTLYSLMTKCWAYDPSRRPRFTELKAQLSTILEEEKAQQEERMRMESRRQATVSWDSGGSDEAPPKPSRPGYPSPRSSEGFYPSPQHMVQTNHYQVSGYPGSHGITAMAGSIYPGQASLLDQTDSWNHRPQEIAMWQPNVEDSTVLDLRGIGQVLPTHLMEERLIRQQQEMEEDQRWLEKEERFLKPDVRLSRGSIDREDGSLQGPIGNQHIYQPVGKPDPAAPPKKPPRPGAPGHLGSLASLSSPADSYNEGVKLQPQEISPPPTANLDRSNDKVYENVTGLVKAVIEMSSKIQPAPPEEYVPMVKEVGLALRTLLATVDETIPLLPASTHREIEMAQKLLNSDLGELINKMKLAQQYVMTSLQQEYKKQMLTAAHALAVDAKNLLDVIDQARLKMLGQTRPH
compound,measurement,setting,value
CN(C)c1ccc(C(O)C2C=CC3C(=O)NC(=O)C3N2Nc2ccccn2)cc1 (stereo not given),composite z-score,Albumin (Bos taurus),0.396
same,composite Z-score,[1],0.378 (inactive)
same,composite z-score,[2],-0.0419
same,composite z-score,[3],0.046
same,composite z-score,[4],0.788
same,composite z-score,[5],0.718
same,composite z-score,[6],0.282
same,composite z-score,Sam68 (KHDRBS1),0.711
same,composite z-score,[7],0.987
same,composite z-score,[8],0.372
same,composite z-score,[9],0.909
same,composite z-score,[10],0.683
same,composite z-score,[11],0.304
same,composite z-score,[12],0.309
same,composite z-score,[13],1.32
same,composite z-score,[14],0.417
same,z-score,[15],0.229
same,composite z-score,Lefty1,0.783
same,composite z-score,[16],0.423
same,z-score,[17],-0.866 (inactive)
COCCCNC(=O)[C@@]1(CCC(=O)OC(C)(C)C)N=C(c2ccc(OCCCO)cc2)O[C@H]1c1ccccc1N=[N+]=[N-],composite z-score,Albumin (Bos taurus),0.945
same,composite Z-score,[1],0.289 (inactive)
same,composite z-score,[2],0.26
same,composite z-score,[3],0.325
same,composite z-score,[4],0.62
same,composite z-score,[5],2.01
same,composite z-score,[6],0.843
same,composite z-score,Sam68 (KHDRBS1),1.25
same,composite z-score,[7],0.279
same,composite z-score,[8],1.16
same,composite z-score,[9],3.41
same,composite z-score,[10],1.26
same,composite z-score,[11],1.04
same,composite z-score,[12],1.05
same,composite z-score,[13],1.1
same,composite z-score,[14],1.15
same,z-score,[15],2.07
same,composite z-score,Lefty1,-0.167
same,composite z-score,[16],0.548
same,z-score,[17],-7.45 (inactive)
CCOC(=O)C[C@H]1[C@H](OC(=O)c2ccc(C(=O)c3ccccc3)cc2)[C@@H](NC(=O)CC(C)C)c2cc(OCCCO)ccc2N1C(=O)c1ccccc1,composite z-score,Albumin (Bos taurus),0.415
same,composite Z-score,[1],-0.24 (inactive)
same,composite z-score,[2],0.104
same,composite z-score,[3],-0.0357
same,composite z-score,[4],0.351
same,composite z-score,[5],1.01
same,composite z-score,[6],-0.0609
same,composite z-score,Sam68 (KHDRBS1),1.3
same,composite z-score,[7],0.262
same,composite z-score,[8],1.05
same,composite z-score,[9],0.152
same,composite z-score,[10],1.11
same,composite z-score,[11],0.188
same,composite z-score,[12],0.965
same,composite z-score,[13],0.839
same,composite z-score,[14],0.609
same,z-score,[15],1.63
same,composite z-score,Lefty1,1.26
same,composite z-score,[16],0.227
same,z-score,[17],-0.675 (inactive)
CC(=O)NCCCC[C@@H]1NC(=O)[C@@H]2C[C@H](C(=O)NCCCCCN)[C@H](c3ccc(O)cc3)N2C1=O,composite z-score,Albumin (Bos taurus),0.0285
same,composite Z-score,[1],-0.0662 (inactive)
same,composite z-score,[2],0.237
same,composite z-score,[3],0.0654
same,composite z-score,[4],0.527
same,composite z-score,[5],1.26
same,composite z-score,[6],1.06
same,composite z-score,Sam68 (KHDRBS1),1.11
same,composite z-score,[7],0.964
same,composite z-score,[8],0.956
same,composite z-score,[9],0.367
same,composite z-score,[10],1.19
same,composite z-score,[11],0.445
same,composite z-score,[12],0.671
same,composite z-score,[13],1.33
same,composite z-score,[14],1.24
same,z-score,[15],-0.664
same,composite z-score,Lefty1,1.58
same,composite z-score,[16],0.283
same,z-score,[17],-0.399 (inactive)
C=CCN1C(=O)[C@]2(CCS(=O)(=O)c3ccccc3)N=C(c3ccc(OCCCO)cc3)O[C@@H]2c2ccccc21,composite z-score,Albumin (Bos taurus),0.8
same,composite Z-score,[1],-0.0072 (inactive)
same,composite z-score,[2],0.177
same,composite z-score,[3],-0.112
same,composite z-score,[4],0.594
same,composite z-score,[5],3.23
same,composite z-score,[6],1.31
same,composite z-score,Sam68 (KHDRBS1),1.31
same,composite z-score,[7],1
same,composite z-score,[8],1.17
same,composite z-score,[9],2.73
same,composite z-score,[10],1.23
same,composite z-score,[11],1.29
same,composite z-score,[12],0.891
same,composite z-score,[13],1.31
same,composite z-score,[14],1.47
same,z-score,[15],1.3
same,composite z-score,Lefty1,0.825
same,composite z-score,[16],1.19
same,z-score,[17],-2.23 (inactive)
